Assay outcomes from PubChem BioAssay.
GSTO1 inh = blocks human GSTO1 in RBBP9 counter-screen | AID 1974 | recombinant GSTO1, activity-based probe fluorescence polarization | 300,000 compounds, 1.1% hits | P78417 | inhibition, % at 5.96 µM;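 active = inhibition above the campaign mean inhibition plus 3 SD, cut at about 35% in these data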;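 note: 0% = GSTO1-1 with DMSO and 100% = wells lacking GSTO1-1 enzyme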
PAD4 FP inh = blocks human protein arginine deiminase 4. Q9UM07. recombinant PAD4, RCA probe fluorescence polarization. 330,000 compounds, 0.41% hits. AID 485272. inhibition, % at 6.36 µM;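 active = percent inhibition above a cutoff equal to the mean of all tested compounds plus 3 SD, cut at about 15% in these data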;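 note: 0% = PAD4 with RCA probe and DMSO and 100% = probe without PAD4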
Target sequence (Q9UM07 whole entry, looked up): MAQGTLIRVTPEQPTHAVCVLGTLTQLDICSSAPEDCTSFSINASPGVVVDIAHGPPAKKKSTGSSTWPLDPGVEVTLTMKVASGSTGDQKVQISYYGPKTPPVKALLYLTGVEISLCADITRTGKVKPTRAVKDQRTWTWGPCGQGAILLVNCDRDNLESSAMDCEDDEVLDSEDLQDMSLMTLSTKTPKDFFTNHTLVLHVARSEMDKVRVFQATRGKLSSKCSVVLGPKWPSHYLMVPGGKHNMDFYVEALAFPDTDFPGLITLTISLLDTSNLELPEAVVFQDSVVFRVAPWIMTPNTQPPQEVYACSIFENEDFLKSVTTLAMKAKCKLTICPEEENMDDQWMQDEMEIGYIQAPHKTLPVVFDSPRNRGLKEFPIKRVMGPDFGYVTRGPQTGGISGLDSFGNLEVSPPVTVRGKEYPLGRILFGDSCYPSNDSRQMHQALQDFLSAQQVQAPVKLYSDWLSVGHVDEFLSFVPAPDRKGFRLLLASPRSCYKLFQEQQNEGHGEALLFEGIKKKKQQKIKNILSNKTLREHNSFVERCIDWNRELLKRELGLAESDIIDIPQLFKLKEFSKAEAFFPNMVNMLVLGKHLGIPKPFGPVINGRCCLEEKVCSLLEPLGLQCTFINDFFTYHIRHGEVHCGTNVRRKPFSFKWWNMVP
LYPLA1 counter = blocks human lysophospholipase 1, a PME1 counter-screen; 320,000 compounds, 0.16% hits; inhibition, % at 5.9 µM; AID 2174; O75608; recombinant LYPLA1, FP-Rh probe fluorescence polarization;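 active = inhibition above the mean of all tested compounds plus 3 SD, set per campaign, cut at about 14% in these data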;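 note: inhibitors block serine hydrolase probe labeling of LYPLA1 so polarization falls; 0% = enzyme with DMSO and 100% = wells lacking LYPLA1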
PME-1 primary = blocks human protein phosphatase methylesterase 1 | inhibition, % at 5.9 µM | Q9Y570 | 320,000 compounds, 0.53% hits | recombinant PME-1, FP-Rh probe fluorescence polarization;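 active = inhibition above the campaign mean of all compounds plus 3 SD, cut at about 26% in these data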;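 note: competitive labeling of PME-1 active site by serine hydrolase directed probe; 0% = PME-1 with DMSO and 100% = wells lacking PME-1 enzyme; inhibitors block probe labeling so polarization falls and inhibition rises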
Fam108B inh = Fam108B inhibition, counter-screen for RBBP9 inhibitors; 300,000 compounds, 0.33% hits; inhibition, % at 9.51 µM; recombinant Fam108B, FP-Rh probe fluorescence polarization;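 active = inhibition above the screen mean inhibition plus 3 SD, computed separately per campaign, cut at about 18% in these data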;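 note: inhibitors lower polarization as less probe binds the enzyme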
LYPLA2 inh = blocks human lysophospholipase 2, a PME1 counter-screen. inhibition, % at 5.9 µM. AID 2177. recombinant LYPLA2, FP-Rh probe fluorescence polarization. 320,000 compounds, 0.38% hits. O95372;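 active = inhibition above the screen-wide mean plus 3 SD, limit set per campaign, cut at about 26% in these data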;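 note: 0% = LYPLA2 with DMSO and 100% = wells lacking LYPLA2 enzyme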
GSTO1 confirm = confirmation of human GSTO1 inhibitors; inhibition, % at 5.96 µM; recombinant GSTO1, probe fluorescence polarization; 2,400 compounds, 54% hits; AID 2176; shares compounds with GSTO1 inh;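 active = inhibition above the primary screen's cutoff, its mean inhibition plus 3 SD, cut at about 35% in these data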;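 note: loss of polarization as inhibitors block binding of rhodamine sulfonate ester activity probe; 0% = GSTO1 with DMSO and 100% = wells lacking GSTO1 enzyme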
GSTO1 ABPP inh = inhibitors of recombinant human GSTO1 | gel ABPP SE-Rh probe fluorescence | shares compounds with GSTO1 inh | inhibition, % at 1 µM | 130 compounds, 30% hits;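 active = inhibition of the enzyme GSTO1 above about 75%, limit read from the data; inactive = inhibition below that limit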
An asterisk follows results filed as active; x = no result given. Rows were chosen to be rich in hits. Some 1.8% of all compounds tested hit in one or more screens of this group.

SMILES	GSTO1 inh	PAD4 FP inh	LYPLA1 counter	PME-1 primary	Fam108B inh	LYPLA2 inh	GSTO1 confirm	others
Cc1cc(C)c2c(CCl)cc(=O)oc2c1	65*	2	-1	6	-1	-1	97*
COc1ccc2nc(C)cc(SCC(=O)N/N=C/c3ccc(O)c(O)c3)c2c1	51*	6	-1	5	0	-2	4
CCOc1cc2[nH]c(=S)n(CCCC(=O)NCc3ccccn3)c(=O)c2cc1OCC	-3	0	2	-2	2	-5	x
O=S(=O)(/N=C/c1ccccc1O)c1cccs1	2	0	2	-4	5	-2	x
CC1=NN(c2ccc(C(F)(F)F)cn2)C(=O)C1	44*	-3	3	-5	1	0	30
Oc1[nH]c2c(Cl)cc(Cl)cc2c1N=NC(=S)NCC1CCCO1 (stereo not drawn)	51*	-3	-1	5	-1	-2	7
O=C(O)CCN1C(=O)C2C3CC(C2C1=O)C1C(c2ccccc2)c2sc(=O)n(-c4ccccc4)c2SC31 (stereo not drawn)	-6	1	1	2	1	-4	x
Brc1ccc2c(c1)CN1CCCC1=N2	-7	2	-3	-1	-1	-9	x
CNCc1ccccc1Sc1ccc(O)c(O)c1	74*	-1	1	4	5	8	71*
CC(=O)N1N=C(c2ccccc2)OC1c1ccc([N+](=O)[O-])s1 (stereo not drawn)	41*	-13	-4	-5	1	-2	14
O=C1Nc2ccccc2N2CCCC12 (stereo not drawn)	69*	-12	3	2	3	-2	77*
C[C@@H]1O[C@@H](Oc2c(-c3cc(O)c(O)c(O)c3)oc3cc(O)cc(O)c3c2=O)[C@H](O)[C@H](O)[C@H]1O	54*	0	-13	-32	-7	-27	16
O=C(O)CC1(CC(=O)NCc2ccc(Cl)cc2)CCCCC1	2	-2	-1	-3	0	8	x
Cn1c(=O)c2[nH]c(-c3ccccc3O)nc2n(C)c1=O	38*	-3	-1	11	5	-5	13
Cc1ccc(NC2=C(Cl)C(=O)c3ccccc3C2=O)cc1	85*	2	-1	21	10	10	85*
COc1ccc(C2(c3ccc(OC)cc3)NC(=O)N(CC(=O)NC3CCCC3)C2=O)cc1	7	4	-1	-6	-1	-1	x
CC(=O)C1=C(C)OC2(O)c3ccccc3C(=O)C12O (stereo not drawn)	72*	-11	3	3	8	9	80*
NNc1nc(-c2ccccc2Cl)nc2sc3c(c12)CCCC3	-10	-2	-2	3	0	-2	x
CCOC(=O)C(=O)Nc1cc(C)nn1-c1nc2ccccc2[nH]1	45*	-7	-3	-3	-2	0	3
Fc1ccc(-n2nnc(-c3cccnc3Cl)n2)cc1	0	-5	2	-8	-2	2	x
COc1ccc(NC(=O)Nc2cccc3c2O[C@@H](CN(C)CC2CCCCC2)[C@@H](C)CN([C@H](C)CO)C3=O)cc1	x	-1	x	x	x	x	x
Cc1ccc(/C=C2\SC(=S)N(CCC(=O)NNC(=O)c3cccnc3)C2=O)cc1	39*	-2	-2	-10	-9	-3	20
O=C1C2C3C=CC(CC3)C2C(=O)N1c1ccc(Cl)cc1Cl (stereo not drawn)	-8	2	1	-1	4	-2	x
O=C(N=Nc1c(O)[nH]c2ccc([N+](=O)[O-])cc12)c1ccccc1[N+](=O)[O-]	43*	-17	1	1	7	6	46*
Cc1ccc2nc(-c3ccc(O)c(O)c3)cn2c1	58*	-4	-6	-4	0	-4	11
SMILES	GSTO1 inh	PAD4 FP inh	LYPLA1 counter	PME-1 primary	Fam108B inh	LYPLA2 inh	GSTO1 confirm	others
O=[N+]([O-])c1cccc(/C=N/N2CCN(Cc3ccccc3)CC2)c1	6	-2	1	4	-4	10	x
Oc1ccc(C=Nc2cccc3ccccc23)c(O)c1	38*	-21	-5	9	0	-1	32
C/C(=N\NC(=O)Cc1cccn1C)c1cccs1	7	-4	-4	0	1	-1	x
O=C1C(=O)N(CCS(=O)(=O)c2ccccc2)c2ccc(Cl)cc21	43*	4	1	4	4	7	6
O=c1cc(CCl)nc2sc3ccccc3n12	89*	2	-4	6	-4	-1	100*	GSTO1 ABPP inh=87*
Cc1ccc(-c2csc3ncn(CC#N)c(=O)c23)cc1C	39*	-5	-7	1	13	-6	30
COc1ccc(CCNC(=O)c2ccc(C)s2)cc1OC	6	1	-1	2	2	2	x
CC1CCCN(C(=O)c2ccc3c(c2)OCO3)C1 (stereo not drawn)	-5	-3	2	-2	3	-4	x
ClCc1csc(-c2ccc(Cl)cc2)n1	91*	-1	1	-1	3	1	101*	GSTO1 ABPP inh=62
CCN1CCN(CC(=O)Nc2cc(S(=O)(=O)N3CCCCC3)ccc2Cl)CC1	x	-5	x	x	x	x	x
O=S(=O)(Nc1ccc(-n2cnnn2)cc1)c1cccs1	x	-4	4	-1	x	6	x
CCOc1ccc(NC(=O)C(c2ccccn2)N(C(=O)CCl)c2ccc(OCC)cc2)cc1 (stereo not drawn)	43*	-8	-1	6	3	0	10
CC(OC(=O)c1ccc([N+](=O)[O-])s1)C(=O)Nc1ncc(Cl)cc1Cl (stereo not drawn)	46*	-4	-1	-8	3	-4	10
CCOc1cc(CNc2ccc(O)cc2)ccc1OCc1ccc(Cl)cc1Cl	87*	30*	5	29*	16	14	3
CCOC(=O)c1[nH]c2ccc(OC)cc2c1NC(=O)CN1CCc2ccccc2C1	51*	-4	-5	7	0	-1	1
CCCCNC(=O)c1ccc2nc(-c3ccco3)c(-c3ccco3)nc2c1	70*	-7	-12	3	8	-12	24
COc1ccc(N2CCN(c3ccc(NC(=O)/C=C\C(=O)O)cc3)CC2)cc1	74*	30*	1	2	5	6	3
NC(=O)c1ccc(Oc2cccc3cccnc23)c([N+](=O)[O-])c1	7	0	0	4	4	10	x
COc1cc(/C=N/Nc2nc3ccccc3[nH]2)ccc1O	2	-1	2	-50	8	4	x
CCN(CC(=O)NCc1cccs1)C(=O)/C=C/c1cccc(Cl)c1Cl	-1	3	-2	-3	-1	4	x
CSc1nc(-c2ccccc2)nc(N2CCOCC2)c1C(C)=O	3	-6	5	-3	-2	6	x
COc1ccc2nc(NC(=O)CSC(C)C(=O)Nc3cc(C)on3)sc2c1 (stereo not drawn)	-3	-2	2	1	1	-3	x
